Assay [1] in a line: qHTS assay to identify small molecule agonists of the estrogen receptor alpha (ER-alpha) signaling pathway in the presence of an antagonist - cell viability counter screen (AID 1259386).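 Further: series mostly up to about 92 µM; cells exposed to compounds for 22 h at 37 °C before the viability read; nearly all actives have a fitted effect of over 30% in size.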 The procedure, abridged:
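The test measures whether compounds kill ER-alpha reporter cells (VM7Luc4E2) under antagonist co-treatment (ICI-182,780, 10.0nM). Fluorescence from CellTiter-Fluor is read after a 22hr exposure.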
In general terms: In qHTS, concentration-response curves come from the screen itself.

Assay [2] deals with Progesterone receptor (Homo sapiens) (UniProt P06401). Briefly: qHTS assay to identify small molecule agonists of the progesterone receptor (PR) signaling pathway (AID 1346784; calls by dose curve; further: nearly all actives have a fitted effect of over 30% in size). In a few lines:
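HEK 293T PR-UAS-bla reporter cells, 2% charcoal-stripped FBS; 6 hr settle at 37C/5% CO2, compound (DMSO) 16 hr, LiveBLAzer B/G FRET substrate 2 hr RT, fluorescence intensity read.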

Assay [3] can be described thus: qHTS assay to identify small molecule antagonists of the progesterone receptor (PR) signaling pathway - cell viability counter screen (AID 1346798). Further: series mostly up to about 92 µM; nearly all actives have a fitted effect of over 50% in size. The procedure, abridged: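 Luminescence readout (CellTiter-Glo, 30 min, RT) of viability in PR-UAS-bla HEK293T cells exposed to compound and R5020 agonist for 16 hr at 37C, 5% CO2; run in the same wells as the beta-lactamase reporter read.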

Assay [4] in a line: qHTS assay to identify small molecule antagonists of the TGF-beta/Smad signaling pathway - cell viability counter screen (AID 1346824). Further: nearly all actives have a fitted effect of over 50% in size. In a few lines: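 SBE-bla HEK 293T cells, incubated overnight, then compound plus 0.25 ng/mL TGF-beta1 (stock added) for 5 hr at 37 C. Viability was read in the same wells by CellTiter-Glo luminescence after 30 min at room temperature.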
Assay [5] can be described thus: qHTS assay to identify small molecule agonists of the TGF-beta/Smad signaling pathway - cell viability counter screen (AID 1346829). Further: top concentration of the series differs between compounds; nearly all actives have a fitted effect of over 45% in size. In a few lines:
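In parallel with the Smad reporter read, viability of HEK 293T cells stably carrying SBE-bla is quantified by ATP luminescence following 5 hr compound treatment.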

A short description of assay [6]: qHTS assay to identify small molecule agonists of the TGF-beta/Smad signaling pathway (AID 1346859; active means well fitted activation curve with a large enough effect in the signal ratio in the repeat runs, not every such curve was filed as active; the % refers to the signal ratio; further: series mostly up to about 77 µM). The procedure, abridged: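 Read-out: fluorescence at 460 and 530 nm (405 nm excitation) after a 2 hr room-temperature incubation with beta-lactamase FRET substrate. SBE-bla HEK 293T cells had been treated with test compounds for 5 hr at 37 C.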
Assay [7] has as its target Thyrotropin-releasing hormone receptor (Homo sapiens) (UniProt P34981). Nature of the assay: qHTS assay to identify small molecule antagonists of the thyrotropin-releasing hormone receptor (TRHR) signaling pathway (AID 1346877; active means well fitted inhibition curve with a large enough effect in the repeat runs, not every such curve was filed as active; further: series mostly up to about 51 µM). In a few lines:
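Overnight-plated (18 h, 37 °C) HEK293 cells expressing TRHR were dye-loaded 2 h, treated with compound, then stimulated with TRH at 1 nM final. Fluorescence intensity was captured every second for 3 min.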

The target is the same in assay [8]. Briefly: qHTS assay to identify small molecule agonists of the thyrotropin-releasing hormone receptor (TRHR) signaling pathway (AID 1346891; calls by dose curve;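 further: HEK293 cells expressing TRHR with calcium dye readout; series mostly up to about 58 µM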). The procedure, abridged: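 HEK293/TRHR cells, 1500 per well, 18 h 37 °C; Ca dye 2 h 37 °C; pin-tool compound addition (agonist mode); kinetic fluorescence 3 min, 1 s reads; 15 concentrations, triplicate.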
Assay [9] is described as follows: Human pregnane X receptor (PXR) small molecule agonists, qHTS cell viability counter screen (AID 1346977). Further: nearly all actives have a fitted effect of over 50% in size. In a few lines: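 Fluorescence read-out (CellTiter-Fluor) of viability in PXR-Luc HepG2 cells, multiplexed with the luciferase agonist read. Compounds in DMSO added after 5hr plating; 24hr total exposure at 37C, 5% CO2.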
Assay [10] is described as follows: Caspase-3/7 induction in HepG2 cells by small molecules, qHTS assay (AID 1346978). Further: nearly all actives have a fitted effect of over 15% in size. In a few lines: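 Wild-type HepG2 cells, 2,000/well, settled 5 hr at 37 C and 5% CO2, then compound-treated for 17 hr; caspase-3/7 activity read by luminescent Caspase-Glo 3/7 after 30 min at room temperature.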
Assay [11] can be described thus: Caspase-3/7 induction in CHO-K1 cells by small molecules, qHTS cell viability counter screen (AID 1346979). Further: nearly all actives have a fitted effect of over 35% in size. The procedure, abridged:
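CHO-K1 wt, 1,500 cells/well; 5hr pre-incubation 37C/5% CO2; compound pin transfer (DMSO); 16hr exposure; CellTiter-Fluor added, 1hr, fluorescence read.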

The nature of assay [12]: Caspase-3/7 induction in CHO-K1 cells by small molecules, qHTS assay (AID 1346980). Further: nearly all actives have a fitted effect of over 15% in size. In a few lines:
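Wild-type CHO-K1 cells exposed to compounds for 17hr at 37 C, 5% CO2. Caspase-3/7 activity then measured by Caspase-Glo 3/7 luminescence after 30min at room temperature.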

The nature of assay [13]: Caspase-3/7 induction in HepG2 cells by small molecules, qHTS cell viability counter screen (AID 1346981). Further: series mostly up to about 92 µM; nearly all actives have a fitted effect of over 30% in size. The procedure, abridged:
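Treatment of HepG2 cells with DMSO-delivered compounds ran 16 hr at 37 C following a 5-hr pre-incubation of 2,000 cells/well. CellTiter-Fluor fluorescence, read after 1 hr, served as the viability measure in a qHTS format.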

The target in assay [14] is Nuclear receptor subfamily 1 group I member 2 (Homo sapiens) (UniProt O75469). Nature of the assay: Human pregnane X receptor (PXR) small molecule agonists, qHTS assay (AID 1346982). Further: nearly all actives have a fitted effect of over 35% in size. Further: potency means the concentration at half of the fitted maximal effect. The procedure, abridged:
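Stable HepG2 line reporting PXR-mediated CYP3A4 expression via luciferase. Treatment: 24 hr with compounds in DMSO at 37 C. Detection: ONE-Glo luminescence.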

Assay [15] addresses Nuclear receptor subfamily 1 group I member 2 (Rattus norvegicus) (UniProt Q9R1A7). Nature of the assay: Rat pregnane X receptor (rPXR) activation by small molecules, qHTS assay (AID 1346983). Further: nearly all actives have a fitted effect of over 20% in size. As to conditions: rPXR luciferase reporter cells, One-Glo luminescence, 24 h; max activation: stronger effect = higher value. The procedure, abridged: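 Cell-based rPXR activation assay: rPXR cells, 2,000 per well, rested 5hr at 37 C, then exposed to compounds in DMSO for 24 hr at 37 C. Luciferase activity read by One-Glo luminescence after 30 min at room temperature.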

The target of assay [16] is Nuclear receptor subfamily 1 group I member 2 (Homo sapiens) (UniProt O75469). Briefly: CYP3A4 induction through human pregnane X receptor (PXR) by small molecules, qHTS assay (AID 1346984). Further: nearly all actives have a fitted effect of over 40% in size. The procedure, abridged:
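After 24 h at 37C with compound, DPX-2 cells (HepG2, co-transfected PXR response element and CYP3A4 promoter-luciferase) got 3uM final P450-Glo Luciferin-IPA for 3 h; One-Glo luminescence followed.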

In assay [17] the target is Progesterone receptor (Homo sapiens) (UniProt P06401). Nature of the assay: qHTS assay to identify small molecule antagonists of the progesterone receptor (PR) signaling pathway (AID 1346795; active means well fitted inhibition curve with a large enough effect in the signal ratio in the repeat runs, not every such curve was filed as active; the % refers to the signal ratio; further: potency means the concentration at half of the fitted maximal effect). The procedure, abridged:
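Beta-lactamase reporter, HEK293T PR-UAS-bla line; 2% charcoal-stripped FBS; 6 hr pre-incubation, 37C/5% CO2. Compound + R5020 1 nM final, 16 hr. LiveBLAzer B/G FRET substrate, 2 hr RT; fluorescence intensity read.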

Assay [18] is described as follows: qHTS assay to identify small molecule agonists of the progesterone receptor (PR) signaling pathway - cell viability counter screen (AID 1346799; calls by dose curve; further: nearly all actives have a fitted effect of over 45% in size). In a few lines: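 HEK293T PR-UAS-bla, 3,000 cells/well, 2% charcoal-stripped FBS; 6 h settle, compound 16 h at 37C/5% CO2; LiveBLAzer 2 h RT, then CellTiter-Glo 30 min RT, luminescence read.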

Nine molecules from PubChem BioAssay (Tox21) can be followed below.

A number with no mark means an inactive call. Results filed as inconclusive are left out. Calls of active or inactive are those of the source. Unless noted, the call rests on the fitted dose curve; in most records, active means well fitted curve in the direction sought with a large enough effect in the repeat runs; inconclusive means weak or mixed curves; inactive means no such curve, though single readings can be large; an effect the other way counts as inactive or inconclusive.
On the % scale 0 is the no-effect control and ±100 the full control effect.

Progesterone receptor (Homo sapiens), sequence (P06401 whole entry, looked up): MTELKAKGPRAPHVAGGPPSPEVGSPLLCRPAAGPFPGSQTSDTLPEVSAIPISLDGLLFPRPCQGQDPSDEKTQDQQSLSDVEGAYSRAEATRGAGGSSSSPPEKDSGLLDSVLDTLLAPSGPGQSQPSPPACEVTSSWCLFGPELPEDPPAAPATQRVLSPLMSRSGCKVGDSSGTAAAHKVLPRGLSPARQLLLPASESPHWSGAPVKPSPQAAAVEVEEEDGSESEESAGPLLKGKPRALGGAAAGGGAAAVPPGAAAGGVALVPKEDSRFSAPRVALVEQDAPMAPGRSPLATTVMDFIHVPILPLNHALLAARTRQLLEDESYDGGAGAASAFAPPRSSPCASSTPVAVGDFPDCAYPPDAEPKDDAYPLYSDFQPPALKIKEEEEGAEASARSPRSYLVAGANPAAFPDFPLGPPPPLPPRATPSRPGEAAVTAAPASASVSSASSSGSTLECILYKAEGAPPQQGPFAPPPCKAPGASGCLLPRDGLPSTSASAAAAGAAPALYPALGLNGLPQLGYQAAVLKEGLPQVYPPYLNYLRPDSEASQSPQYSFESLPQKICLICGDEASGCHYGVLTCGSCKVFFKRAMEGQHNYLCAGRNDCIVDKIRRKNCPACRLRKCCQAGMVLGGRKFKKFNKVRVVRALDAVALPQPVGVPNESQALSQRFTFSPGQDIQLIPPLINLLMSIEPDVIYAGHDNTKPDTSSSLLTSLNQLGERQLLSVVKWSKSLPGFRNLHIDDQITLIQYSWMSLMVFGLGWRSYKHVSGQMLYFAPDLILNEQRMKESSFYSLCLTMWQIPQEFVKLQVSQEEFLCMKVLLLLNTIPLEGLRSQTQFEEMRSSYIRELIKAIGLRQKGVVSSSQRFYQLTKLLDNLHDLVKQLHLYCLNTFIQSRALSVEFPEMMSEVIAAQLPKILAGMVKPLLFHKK
Nuclear receptor subfamily 1 group I member 2 (Homo sapiens), sequence (O75469 whole entry, looked up): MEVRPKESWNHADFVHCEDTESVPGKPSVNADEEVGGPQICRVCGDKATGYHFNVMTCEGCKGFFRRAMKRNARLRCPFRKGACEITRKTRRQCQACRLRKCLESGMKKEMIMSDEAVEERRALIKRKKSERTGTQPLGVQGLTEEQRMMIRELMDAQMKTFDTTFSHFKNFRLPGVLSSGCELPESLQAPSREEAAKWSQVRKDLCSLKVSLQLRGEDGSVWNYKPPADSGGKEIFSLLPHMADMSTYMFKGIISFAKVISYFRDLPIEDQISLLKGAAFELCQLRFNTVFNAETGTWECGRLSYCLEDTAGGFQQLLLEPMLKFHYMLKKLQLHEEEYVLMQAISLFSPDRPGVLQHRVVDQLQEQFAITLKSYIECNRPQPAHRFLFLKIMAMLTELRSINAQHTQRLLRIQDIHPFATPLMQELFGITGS
Thyrotropin-releasing hormone receptor (Homo sapiens), sequence (P34981 whole entry, looked up): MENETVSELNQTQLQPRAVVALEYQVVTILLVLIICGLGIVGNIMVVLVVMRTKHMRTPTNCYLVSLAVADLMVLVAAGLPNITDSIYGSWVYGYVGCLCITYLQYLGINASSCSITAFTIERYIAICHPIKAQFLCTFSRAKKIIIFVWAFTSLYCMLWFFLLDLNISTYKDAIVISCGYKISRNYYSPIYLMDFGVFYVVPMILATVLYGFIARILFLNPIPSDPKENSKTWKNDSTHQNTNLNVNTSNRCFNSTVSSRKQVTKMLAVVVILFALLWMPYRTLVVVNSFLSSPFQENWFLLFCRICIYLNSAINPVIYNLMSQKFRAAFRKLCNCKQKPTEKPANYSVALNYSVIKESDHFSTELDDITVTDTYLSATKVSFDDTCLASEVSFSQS
Nuclear receptor subfamily 1 group I member 2 (Rattus norvegicus), sequence (Q9R1A7 whole entry, looked up): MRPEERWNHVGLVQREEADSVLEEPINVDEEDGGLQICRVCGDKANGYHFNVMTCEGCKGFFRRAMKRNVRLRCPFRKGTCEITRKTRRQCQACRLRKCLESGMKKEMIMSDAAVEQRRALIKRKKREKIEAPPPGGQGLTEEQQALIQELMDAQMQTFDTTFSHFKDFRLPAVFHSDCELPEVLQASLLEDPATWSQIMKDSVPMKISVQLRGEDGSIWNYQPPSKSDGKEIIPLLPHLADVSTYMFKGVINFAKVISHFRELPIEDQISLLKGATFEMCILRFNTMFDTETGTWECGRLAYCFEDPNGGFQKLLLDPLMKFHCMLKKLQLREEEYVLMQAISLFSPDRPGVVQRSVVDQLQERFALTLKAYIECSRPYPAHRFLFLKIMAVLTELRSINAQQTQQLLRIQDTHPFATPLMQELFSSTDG

As to `Nc1nc2c(ncn2CCC(CO)CO)c(=O)[nH]1`, the outcome in assay [1], in assay [4], in assay [5], in [6], in assay [7] and in assay [8] was inactive. For the same molecule, the outcome in assay [10], in [12] and in [13] was inactive. Besides, the Potency entry in [2], in assay [3], in [9], in assay [11], in [14] and in assay [16] was “inactive” each time. Further, the max activation in assay [15] was 3.6%.

Consider `NC1CCN(c2cccc(Cl)n2)CC1`, for which the Potency result in [2], in assay [17], in [3], in [9], in [11] and in assay [14] was “inactive” throughout. Also, the molecule was classed as inactive in assay [4], in assay [5], in [6], in [7], in assay [8] and in assay [10]. Also, the call in [12] and in assay [13] was inactive.

As for `CC(C)c1cccc(C(C)C)c1N`, the result in assay [1], in assay [4], in [5], in assay [6], in assay [7] and in [8] was inactive. For the same molecule, the molecule was called inactive in assay [10], in assay [12] and in [13]. Besides, the Potency result in assay [2], in [3], in assay [9], in [11] and in [14] was “inactive” each time.

With `CO[Si](CCCNCCC[Si](OC)(OC)OC)(OC)OC`, the result in [1], in [5], in assay [6], in assay [7], in assay [8] and in assay [10] was inactive. The outcome in [12] and in assay [13] was inactive. Further, the Potency entry in [2], in assay [18], in assay [9], in assay [11] and in assay [14] was “inactive” throughout.

On to `COc1cc(CCC(C)=O)ccc1O`, for which the Potency entry in assay [2], in assay [17], in [18], in assay [11] and in [14] was “inactive” in each case. The molecule was classed as inactive in assay [4], in [5], in assay [6], in assay [10], in [12] and in [13].

As to `O=C(O)Cc1cc(I)c(Oc2cc(I)c(O)c(I)c2)c(I)c1`, the outcome in [1], in [4], in [5], in [6], in assay [8] and in assay [10] was inactive. For the same molecule, the result in [12] was inactive. For the same molecule, the Potency in assay [17] is 18.9 µM (active); in assay [14], 37.8 µM (active). For the same molecule, the Potency entry in assay [3] and in [9] was “inactive” in each case.

Regarding `c1ccc(SCCSc2ccccc2)cc1`, the Potency entry in assay [2], in assay [3], in assay [18], in assay [9] and in assay [11] was “inactive” each time. For the same molecule, the outcome in assay [4], in assay [5], in assay [6], in assay [7], in [8] and in [10] was inactive. Also, the molecule was classed as inactive in assay [12] and in assay [13]. The Potency in [14] is 7.63 µM (active).

For `CCCC=O`, the Potency entry in assay [2], in assay [18], in assay [9], in assay [11] and in assay [14] was “inactive” in each case. Also, the molecule was classed as inactive in assay [4], in assay [5], in [6], in assay [10], in assay [12] and in assay [13].

For the molecule `C=C(C)C(=O)OCCC(C)OC(=O)C(=C)C` (stereo not drawn), the result in [1], in assay [4], in [5], in assay [6], in assay [7] and in assay [8] was inactive. Moreover, the molecule was called inactive in assay [10], in assay [12] and in assay [13]. Besides, the Potency entry in assay [2], in assay [18], in assay [9], in assay [11] and in assay [14] was “inactive” in each case.
